Reference: PubChem BioAssay AID1159506 (National Center for Advancing Translational Sciences (NCATS), 2015)
In all, about 59,000 sequences were measured (the read-out: median about -0.00055, lowest 2% from about -2 on). Many of the other results were omitted from the sample, so the lowest values are more common in it than they were.

assay: Identification of proteins required for the processing of the EWS-FLI1 nascent transcript; conditions: TC32 Ewing sarcoma NR0B1-luc vs CMV-luc (EWS-FLI1 target promoter against control promoter), 48 h; screened at 20 nM (by protocol);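 note: robust z of luciferase light less the median z of siRNAs with the same seed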
In short: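 Genome-wide siRNA screen (Ambion v4.1, three siRNAs per gene, 20 nM final, RNAiMax) in Ewing sarcoma TC32 cells carrying NR0B1-promoter or CMV-promoter luciferase; OneGlo luciferase read 48 h post-transfection. Data normalized, z-score-MAD transformed and seed-adjusted.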

Sequence	seed-corrected z-score
AAUGUUUCCCACAUGGAUG against SMARCB1	-1.85
UGUACGAUGAAGGUCAUGC against SLC34A2	-0.00732
UAUGUUGGUGCUCAUACUC against MED11	0.678
UGUUCAUCAAGAGGUUUCC against NUP188	0.194
AAUGUUUCAAGAAGCUGCU against MED9	-1.82
ACAGUUCUCGCAGUACUGG against GPANK1	-0.197
ACCUCCAAAAUUUCACUGC against ZSCAN10	0.616
UAUUGAAGCAACUAGGAUG against KIAA0754	-0.869
UUUGGGCCUGCUGAAAUUG against RNF148	0.493
AUAGUCACAAAUGAAUCCG against PLS3	0.171
UACAGAGAAAGGUAGCGGU against GPR3	-2.23
UCGUGCUACACCAUGAGUC against CTTNBP2	0.0923
UAAGGUCCCAGAAAGGCCU against ZP4	0.208
UGUCUCUCAGGCAACAGGC against PROP1	-0.922
AUCGGAUACCGUGAGAUCC against OXA1L	0.367
UAAGUAGACGUGCAGAUCA against MFSD6L	0.136
UUUUCUCUCGUAUUAAUUG against GSDMB	0.329
UGUCCAUCCGUCAUGAUGC against ANKRD60	0.777
UUCAGGGCGAGGUAAUCCU against HLA-G	-0.165
ACAGCAAGCAUUCAGAGUC against MMS19	0.146
UUACUGGAGACCAAUCUUC against FDFT1	-1.01
UUUGUGCCCUGCGUUUAUC against KCND3	-0.731

Sequence	seed-corrected z-score
UUCCGGUUCCUCAUCUUCU against NUCKS1	-0.00682
UUCUUUAUAGGCAUAGGCU against RPH3A	-2.08
UCCAGUGCAAUGACUCUUG against ZNF114	-2.45
UUAUCUGCUUUAGAUUUGC against PYROXD1	-0.293
UCCAGUUGUACUUCUUGCC against GFOD1	-3.99
UUCCGCAGCAAUGAUAGGC against TMEM132D	-0.636
UCAGGAUGAUGUGUGGGAU against KRTAP5-11	-1.11
UUAUCUAUAACAGAGUAUG against DCBLD2	0.479
AACUUGAUCAAGUAGCUCG against EBLN1	-0.0938
UUGUAUACAAGUGUCCACC against KCTD6	-2.54
UUCCAGACCAUGAGAUGCC against PIGO	-0.121
UGCUGGAUCAGGGAGAUAG against TRPM2	-2.19
UCCUUUAACGGGAUCUUGU against PI3	0.267
UACAUGAAAAGCAAGGCUG against OR6B3	0.504
UUUCUGUAGGCUUUUCUGG against DPCR1	-0.53
ACAAUGGAAAGCACCUUCC against RINL	0.198
AUUGUGGUAGUAGUGUUGG against NUP62CL	-2.29
UUUGGGCAGAUAGAAGGAG against ADAMTS15	0.203
AAACAGGAAGGUGCUAUCG against GALT	-0.3
AACUGUCUUGUUGCUCUUG against NFKBID	-0.0314
AACUCAUUCCCUUCUUUCC against ZMAT3	-0.582
UAUGGGACAUCCUAAUCAC against KIAA0586	-0.187

Sequence	seed-corrected z-score
UUCGAGACGAUUUCCAGUG against CMIP	-2.27
UCCUUGACGACAACUUUCC against LOC642677	-1.2
UACGAUAUUGUUGCUACAG against SLIT2	-0.0537
UCACGGUGCACAAAGUUCU against ZAP70	-0.0104
UCCUCUGUAACCACACUCG against GPT2	-0.193
UCCGAUAGAGGUUAGACCG against PPT2	-0.518
UAAAGGGAAAUUUCCACCA against CDH16	0.815
AAUCUUCGUAAGACUAUCC against C9orf50	-2.07
UAUGUUGUCACUAGUCAGC against PNPLA7	-0.38
UUCUCGUUGAUGCGGCUCC against ASB1	-2.16
UCAGCACACUGUCAGGUAC against USB1	0.878
UAAGCUGCGUGUUUUUAUC against TRIM14	-2.45
AAAGUAAAGAUAUGCGUGU against TBX21	1.07
UCUUGAUACAGAUUCCAUC against RFX8	0.516
UAAUGUCAAAUUUUCCUCC against P2RX7	-0.332
UUGAUUUCCACGUUGCAUC against SLC10A2	-2.5
UGCUUGUCUCGGUUAAUGC against NCF2	-0.104
AUAGGCAUAUGGUUAGGCC against SS18	-2.03
AUCGUUCACGUCUUGAUCC against CPSF6	-0.744
UUAAACUCAGGCUUUGGUC against HABP4	-1.03
UUGGGUGCAAGAAUGUCCA against CHTF18	-2.47
UGAGAAUUAUGAUCACUGC against SLC7A1	-0.0797

Sequence	seed-corrected z-score
UACUUUCGCCUCCUCAUCC against CCDC89	1.17
UGGAGGUUAUGAUCAUUCC against OR51B6	-2.91
AAAUUUACCUAUGUUCUUC against PBX1	2.08
AAUGAUCACACCUAAGCCC against USH2A	-3.89
UUGGGUUCUACAAGCUUCC against SDE2	-0.135
UGUUUUUGAAGUUAGAUCU against LOC728999	1.08
UGUCUAAUAAGGCCUGAGC against ZFP3	-0.177
UUGAUCAACAUAAUCAAGC against ASB14	-0.125
UGGUUGAUUAGUAAAGCAC against C10orf113	-0.339
UUAGCUGUGAGUGCUUUCC against TNFRSF11A	-2.35
UGUAGACAAAGUACUGGGC against CNTN2	-0.261
UUCAAUACCAAAGAUAUUG against BTF3P16	-2.14
UCUGUUUGAUGUUAGGUUG against PACS1	-0.0479
UUCGUAAGUGGUCCAGUUC against GSE1	1.07
UAAAAUACCCACGUGGUUC against TMEM150A	0.686
UGAAGUUAAUGGGCCCUGG against MYL12BP2	0.711
AUAGAAGUCAACCUCAUUC against CASQ2	0.181
UUCUGGUAUACGUGUUUCG against TNFSF8	0.471
AAGCUGAUAAUAGGCUUUC against DNAJA3	-0.565
